Laboratory results published in PubChem BioAssay (NCI).
About 83,000 compounds went through this panel and 20% of them were active in at least one assay; those are over-represented in the sample as a whole.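 Step 1: grow cells in 96-well plates. Step 2: add test compound at a single concentration. Step 3: incubate 48 h. Step 4: record percent growth.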 Activity calls are given as the source filed them. How the source made its calls: active means growth percent below 10; inactive means the rest.

What was measured:
Assay in all cases: NCI-60 one-dose screen, 48 h (100 = growth as untreated, 0 = no growth, -100 = all killed)
Settings in all cases: 10 µM unless noted
HCT-15 colon = tested on: HCT-15 colon
HT29 colon = tested on: HT29 colon
SNB-75 CNS = tested on: SNB-75 CNS
SNB-19 CNS = tested on: SNB-19 CNS
U251 CNS = tested on: U251 CNS
PC-3 prostate = tested on: PC-3 prostate
SK-MEL-5 melanoma = tested on: SK-MEL-5 melanoma
UACC-62 melanoma = tested on: UACC-62 melanoma
LOX IMVI melanoma = tested on: LOX IMVI melanoma
SK-MEL-28 melanoma = tested on: SK-MEL-28 melanoma

Measured: growth

C[C@H]1[C@H]2C3=CC[C@@H]4[C@@]5(C)C/C(=C/c6ccncc6)C(=O)C(C)(C)[C@@H]5CC[C@@]4(C)[C@]3(C)CC[C@@]2(C(=O)N2CCN(C)CC2)CC[C@@H]1C
inactive: HCT-15 colon 66% | HT29 colon 46.9% | SNB-75 CNS 76.3% | SNB-19 CNS 78.2% | U251 CNS 68.8% | PC-3 prostate 33.9% | SK-MEL-5 melanoma 87.7% | UACC-62 melanoma 80.2% | LOX IMVI melanoma 84.3% | SK-MEL-28 melanoma 101%

CCCCN(CCCC)CCCn1c(=O)c2sc3ncccc3c2n2nnc(-c3ccccc3)c12
inactive: HCT-15 colon 99.8% | HT29 colon 74.4% | SNB-75 CNS 86.1% | SNB-19 CNS 101% | U251 CNS 95.3% | PC-3 prostate 91.3% | SK-MEL-5 melanoma 107% | UACC-62 melanoma 90.8% | LOX IMVI melanoma 110% | SK-MEL-28 melanoma 98.4%

Cc1nc(Nc2ccc(NC(=S)Nc3ccccc3)cc2)nc2nc(SCc3ccccc3)[nH]c(=O)c12
inactive: HCT-15 colon 108% | HT29 colon 120% | SNB-75 CNS 104% | SNB-19 CNS 102% | U251 CNS 100% | PC-3 prostate 100% | SK-MEL-5 melanoma 99.7% | UACC-62 melanoma 81.7% | LOX IMVI melanoma 101% | SK-MEL-28 melanoma 115%

COc1cc2c(cc1OC)-c1ccc3cc4c(cc3c1N(CCCn1ccnc1)C2)OCO4
inactive: HCT-15 colon 95.7% | HT29 colon 27.6% | SNB-75 CNS 13.2% | SNB-19 CNS 17.2% | PC-3 prostate 37.6% | SK-MEL-28 melanoma 59.2%
active: U251 CNS -6.84% | SK-MEL-5 melanoma 8.78% | UACC-62 melanoma -20.4% | LOX IMVI melanoma 1.62%

N=C(N)c1ccc(-c2ccc(/C=C/c3ccccc3)s2)cc1
inactive: SNB-75 CNS 24.3% | SNB-19 CNS 24.3% | PC-3 prostate 52.7% | SK-MEL-5 melanoma 81.3% | UACC-62 melanoma 86.2% | SK-MEL-28 melanoma 80.8%
active: HCT-15 colon -54% | HT29 colon -2.42% | U251 CNS -46.6% | LOX IMVI melanoma -82.1%

O=[N+]([O-])c1ccc(-c2cc3c(Nc4ccc(Sc5nc6ccccc6s5)c(Cl)c4)ncnc3s2)cc1
inactive: HCT-15 colon 23.7% | HT29 colon 13.9% | SNB-75 CNS 83.9% | SNB-19 CNS 23.7% | U251 CNS 23% | PC-3 prostate 28.3% | SK-MEL-5 melanoma 59.1% | UACC-62 melanoma 54.9% | LOX IMVI melanoma 29.6% | SK-MEL-28 melanoma 75.2%

O=C(CCl)N1c2cccc3cccc(c23)N(C(=O)CCl)C1c1cn(-c2ccccc2)nc1-c1cccc([N+](=O)[O-])c1
inactive: HCT-15 colon 85.6% | HT29 colon 44.9% | SNB-75 CNS 85.1% | SNB-19 CNS 97.3% | U251 CNS 85% | PC-3 prostate 97.1% | SK-MEL-5 melanoma 98.9% | UACC-62 melanoma 86.8% | LOX IMVI melanoma 26.6% | SK-MEL-28 melanoma 106%

N#Cc1c(-c2ccc(C(F)(F)F)cc2)cc(N2CC(O)C2)n2c1nc1ccccc12
active: SNB-75 CNS -18.5%
inactive: HCT-15 colon 85.7% | HT29 colon 74% | SNB-19 CNS 24.8% | U251 CNS 40.2% | PC-3 prostate 39.6% | SK-MEL-5 melanoma 67.5% | UACC-62 melanoma 33.9% | LOX IMVI melanoma 53.2% | SK-MEL-28 melanoma 59.7%

Cn1cc(Nc2nccc(-c3ccc(N4CCCC4)c(C#N)c3)n2)cn1
inactive: HCT-15 colon 21.3% | HT29 colon 20.3% | SNB-75 CNS 24.5% | SNB-19 CNS 62.3% | U251 CNS 35.8% | PC-3 prostate 43% | SK-MEL-5 melanoma 38.8% | UACC-62 melanoma 28.8% | LOX IMVI melanoma 32.6% | SK-MEL-28 melanoma 64%

C=C(C)C1CCC(=C)C2CCC3(C)OC12/C=C(/COC(C)=O)CCC3O (stereo not given)
inactive: HCT-15 colon 96.1% | HT29 colon 140% | SNB-75 CNS 126% | SNB-19 CNS 112% | U251 CNS 89% | PC-3 prostate 95.9% | SK-MEL-5 melanoma 93.2% | UACC-62 melanoma 94.2% | LOX IMVI melanoma 84.2% | SK-MEL-28 melanoma 156%

Clc1ccc(-c2nc(NCCc3ccccc3)nc3c(NCCc4ccccc4)cnn23)cc1
inactive: HCT-15 colon 72.9% | HT29 colon 41.9% | SNB-75 CNS 85.6% | SNB-19 CNS 85.6% | U251 CNS 48.4% | PC-3 prostate 51.7% | SK-MEL-5 melanoma 94.2% | UACC-62 melanoma 73.2% | LOX IMVI melanoma 60.9% | SK-MEL-28 melanoma 75.2%

CCOC(=O)C(O)C(O)(c1ccccc1)c1ccccc1 (stereo not given)
inactive: HCT-15 colon 98% | HT29 colon 99.7% | SNB-75 CNS 89.7% | SNB-19 CNS 114% | U251 CNS 97.3% | PC-3 prostate 96.8% | SK-MEL-5 melanoma 97.6% | UACC-62 melanoma 98.5% | LOX IMVI melanoma 102% | SK-MEL-28 melanoma 95.8%

COc1cc(/C=C/C(=O)c2cccc(-n3cc(-c4ccc(Cl)cc4)[nH]c3=O)c2)cc(OC)c1OC
active: HT29 colon -12% | LOX IMVI melanoma -47.4%
inactive: HCT-15 colon 40.3% | SNB-75 CNS 84.9% | SNB-19 CNS 75.5% | U251 CNS 30.9% | PC-3 prostate 47.7% | SK-MEL-5 melanoma 58.2% | UACC-62 melanoma 72.4% | SK-MEL-28 melanoma 86.5%

N=C(N)c1ccc(-c2ccc(-c3ccc(Cl)cn3)s2)cc1
inactive: SNB-75 CNS 62% | SNB-19 CNS 65.7% | PC-3 prostate 56.3% | SK-MEL-5 melanoma 70.5% | UACC-62 melanoma 89.7% | SK-MEL-28 melanoma 76.4%
active: HCT-15 colon -46% | HT29 colon 0.247% | U251 CNS -24.7% | LOX IMVI melanoma -82.1%

N=C(N)c1ccc(-c2ccc(-c3ccc(Cl)cc3Cl)o2)cc1
inactive: SNB-75 CNS 19.7% | PC-3 prostate 52.6% | SK-MEL-5 melanoma 72.5% | UACC-62 melanoma 72.1% | SK-MEL-28 melanoma 46%
active: HCT-15 colon -74.1% | HT29 colon -71.1% | SNB-19 CNS -1.88% | U251 CNS -59.4% | LOX IMVI melanoma -94.7%

COc1cc(C2CC(=O)Nc3n[nH]c(-c4ccccc4)c32)cc(OC)c1OC (stereo not given)
inactive: HCT-15 colon 68.4% | HT29 colon 47.1% | SNB-75 CNS 47.7% | SNB-19 CNS 75.4% | U251 CNS 62.9% | PC-3 prostate 59.3% | SK-MEL-5 melanoma 68% | UACC-62 melanoma 38% | LOX IMVI melanoma 70.3% | SK-MEL-28 melanoma 66.5%

O=C(CC12CC3CC(CC(C3)C1)C2)NCCOCCOCCNC(=O)c1cc2c(o1)C(=O)c1ccccc1C2=O
active: HCT-15 colon -80.2% | HT29 colon 3.08% | SNB-75 CNS -99% | SNB-19 CNS -16.3% | U251 CNS -87.8% | PC-3 prostate 4.8% | SK-MEL-5 melanoma -97.5% | UACC-62 melanoma -94.9% | LOX IMVI melanoma -95.1% | SK-MEL-28 melanoma -73.5%

COc1ccc(-c2nc3sc4c(c3c(=O)[nH]2)CCCC4)c2ccccc12
active: HCT-15 colon 6.37% | HT29 colon -0.244% | SNB-75 CNS -25.5% | U251 CNS 6.38% | SK-MEL-28 melanoma -5.17%
inactive: SNB-19 CNS 36% | PC-3 prostate 11.7% | SK-MEL-5 melanoma 18.1% | UACC-62 melanoma 24.4% | LOX IMVI melanoma 26.9%

COc1ccc2cc(-c3ccc(C(=O)NN)c(C)n3)ccc2c1
inactive: HCT-15 colon 99% | HT29 colon 95% | SNB-75 CNS 109% | SNB-19 CNS 96.6% | U251 CNS 98.9% | PC-3 prostate 93.3% | SK-MEL-5 melanoma 102% | UACC-62 melanoma 82.1% | LOX IMVI melanoma 88.2% | SK-MEL-28 melanoma 93.7%

C[C@@H]1CC[C@@H]2[C@@H]1[C@H](OC(=O)/C=C/c1ccccc1)[C@]1(CCCOCCOCCOCCOC(=O)CCCC[C@@H]3SC[C@@H]4NC(=O)N[C@@H]43)C[C@@H](OC(=O)CO)[C@@]2(C)O1
inactive: HCT-15 colon 106% | HT29 colon 98.1% | SNB-75 CNS 88.8% | SNB-19 CNS 106% | U251 CNS 105% | PC-3 prostate 97.7% | SK-MEL-5 melanoma 105% | UACC-62 melanoma 102% | LOX IMVI melanoma 106% | SK-MEL-28 melanoma 108%

CNC(=O)NCC1OC(n2cnc3c(NC(=O)Nc4ccccc4)ncnc32)C2OC(C)(C)OC12 (stereo not given)
inactive: HCT-15 colon 97.5% | HT29 colon 98.5% | SNB-75 CNS 59.7% | SNB-19 CNS 85.3% | U251 CNS 94.1% | PC-3 prostate 71% | SK-MEL-5 melanoma 86.2% | UACC-62 melanoma 91.5% | LOX IMVI melanoma 100% | SK-MEL-28 melanoma 91.7%

Cc1cc(-c2ccccc2)cc(SC#N)[n+]1[O-]
inactive: HCT-15 colon 24.7% | HT29 colon 50.6% | SNB-75 CNS 78.5% | SNB-19 CNS 41.2% | U251 CNS 24.1% | PC-3 prostate 38.7% | SK-MEL-5 melanoma 32.6% | UACC-62 melanoma 28.8% | LOX IMVI melanoma 29.7% | SK-MEL-28 melanoma 45.1%

NC(=S)c1csc(CCNC(=O)c2ccccc2)n1
inactive: HCT-15 colon 100% | HT29 colon 107% | SNB-75 CNS 97.7% | SNB-19 CNS 107% | U251 CNS 97.6% | PC-3 prostate 96.6% | SK-MEL-5 melanoma 115% | UACC-62 melanoma 105% | LOX IMVI melanoma 110% | SK-MEL-28 melanoma 108%

COc1cccc(CCC2CCCN(c3cc(C)nc(N)n3)C2)c1 (stereo not given)
inactive: HCT-15 colon 21.9% | SNB-75 CNS 25.9% | SNB-19 CNS 23.8% | U251 CNS 15% | PC-3 prostate 20.2% | SK-MEL-5 melanoma 18.2% | UACC-62 melanoma 29.3% | LOX IMVI melanoma 17% | SK-MEL-28 melanoma 50.2%
active: HT29 colon 4.64%

CCCCNCC(=O)Nc1ccc(C(=O)OCC)cc1
inactive: HCT-15 colon 91.5% | HT29 colon 86.7% | SNB-75 CNS 108% | SNB-19 CNS 103% | U251 CNS 101% | PC-3 prostate 71.8% | SK-MEL-5 melanoma 101% | UACC-62 melanoma 95.3% | LOX IMVI melanoma 103% | SK-MEL-28 melanoma 115%

CCc1nc2ccccc2[nH]1
inactive: HCT-15 colon 108% | HT29 colon 108% | SNB-75 CNS 91.1% | SNB-19 CNS 98.3% | U251 CNS 106% | PC-3 prostate 101% | SK-MEL-5 melanoma 110% | UACC-62 melanoma 98.9% | LOX IMVI melanoma 107% | SK-MEL-28 melanoma 105%

CCOc1cc(C2C(Cl)C(=O)N2n2cnnc2)ccc1O (stereo not given)
inactive: HCT-15 colon 103% | HT29 colon 96.9% | SNB-75 CNS 72.5% | SNB-19 CNS 102% | U251 CNS 98.5% | PC-3 prostate 91.1% | SK-MEL-5 melanoma 106% | UACC-62 melanoma 95.5% | LOX IMVI melanoma 101% | SK-MEL-28 melanoma 105%
